Assay outcomes: PubChem BioAssay, The Scripps Research Institute Molecular Screening Center
PPARg SRC2 recr = agonists of SRC-2 recruitment by human PPARgamma; PPARgamma LBD-SRC-2 recruitment, biochemical; AID 1032; 200,000 tested, 0.34% active; P37231; activation, % at 8 µM;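 further: 0% = vehicle and 100% = reference agonist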
SRC1 TRFRET art = TR-FRET artefact, counter-screen to PPARgamma/SRC-1 agonist assay; 99,000 tested, 0.34% active; TR-FRET ratio at 8 µM; TR-FRET detection artefact counter-screen, emission ratio; stronger effect = higher value; AID 1051; in the data active means TR-FRET ratio above about 2300
PPARg SRC-3 ag = agonists of human PPARgamma SRC-3 coactivator recruitment; P37231; biochemical PPARgamma/SRC-3 coactivator recruitment assay; activation, % at 8 µM; 200,000 tested, 0.26% active; in the data active means activation above about 23%;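 further: 0% = DMSO and 100% = reference agonist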
PPARg SRC1 recr = agonists of human PPARgamma SRC-1 coactivator recruitment; P37231; PPARgamma-SRC-1 coactivator recruitment biochemical assay; activation, % at 8 µM; 200,000 tested, 0.41% active; AID 631; in the data active means activation above about 19%;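 further: 0% = DMSO and 100% = reference agonist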
SRC2 TRFRET art = flags TR-FRET format artefacts in PPARgamma SRC-2 recruitment agonist screen | 200,000 tested, 0.4% active | TR-FRET artefact counter-screen; stronger effect = higher value | TR-FRET ratio at 8 µM; in the data active means TR-FRET ratio above about 2000
SRC3 TRFRET art = TR-FRET artefact, counter-screen to PPARgamma/SRC-3 agonist assay. PPARgamma/SRC-3 format; stronger effect = higher value. TR-FRET ratio at 8 µM. 99,000 tested, 0.39% active. AID 1048; in the data active means TR-FRET ratio above about 2000
PPARg SRC2 conf = human PPARgamma SRC-2 recruitment agonism, confirmation; 790 tested, 52% active; biochemical SRC-2 recruitment by PPARgamma; shares compounds with PPARg SRC-3 ag; AID 1297; activation, % at 8 µM;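 further: 0% = vehicle alone and 100% = reference agonist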
PPARg SRC1 ag = confirmation of agonists of SRC-1 recruitment by human PPARgamma; activation, % at 8 µM; shares compounds with PPARg SRC-3 ag; PPARgamma–SRC-1 coactivator recruitment biochemical assay; 790 tested, 43% active; AID 1300; in the data active means activation above about 20%;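 further: 0% = vehicle wells and 100% = reference agonist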
PPARg SRC3 ag = confirmation of agonists of SRC-3 recruitment by human PPARgamma. shares compounds with PPARg SRC-3 ag. biochemical PPARgamma-SRC-3 coactivator recruitment, agonist mode. activation, % at 8 µM. 790 tested, 29% active. AID 1301; in the data active means activation above about 24%;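 further: 0% = vehicle wells and 100% = reference agonist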
Starred values were filed as active, the others as inactive; · = no result given. In the library only some 0.84% were active in any assay of this set; here they are far more common. Unless noted, no stated cut-off is given here; in the data, active means activation above about 22%; inactive means the rest.

SMILES	PPARg SRC2 recr	SRC1 TRFRET art	PPARg SRC-3 ag	PPARg SRC1 recr	SRC2 TRFRET art	SRC3 TRFRET art	PPARg SRC2 conf	PPARg SRC1 ag	PPARg SRC3 ag
Cc1cc(N2CCC(C(=O)NC3CC3)CC2)nc(-c2ccccc2)n1	-1.6	·	-7.3	4.8	1506	·	·	·	·
Cc1cc(C)n2nc(CC(=O)NCc3ccccc3Cl)nc2n1	-10.8	1708	4.2	-1.3	1599	1635	·	·	·
COc1ccccc1-c1nnc(SC2CCc3ccccc3NC2=O)s1 (stereo not given)	69.0*	·	41.7*	31.2*	2323*	·	48.8*	38.6*	33.0*
CCn1c(=O)cc(SCC(=O)N2CCCCC2)c2ccccc21	48.4*	·	52.2*	43.7*	2691*	·	37.5*	22.9*	25.6*
C=CCc1cc2c(oc(=O)c3ccccc32)c(C)c1O	26.0*	2491*	18.5	27.9*	2206*	2419*	21.1	12.8	14.4
CSCC[C@H](NC(=O)c1nn(C)c(=O)c2ccccc12)c1nc2ccccc2[nH]1	10.7	·	8.5	0.1	1571	·	·	·	·
COc1ccc(C(=O)c2nccc3ccccc23)cc1	-0.1	1685	-1.1	-1.7	1711	1475	·	·	·
c1ccc2nc(-c3ccc(N4CCOCC4)cc3)ccc2c1	6.2	·	71.4*	50.8*	1544	·	7.8	6.6	5.7
COC(=O)c1c(NC(=O)Cn2cnc([N+](=O)[O-])n2)sc2c1CCC(C)C2 (stereo not given)	2.6	1787	-2.0	2.0	1638	1737	·	·	·
CC1CC(C)CN(CCCCOc2ccc([N+](=O)[O-])cc2)C1 (stereo not given)	-3.4	1773	-0.3	5.6	1424	1666	·	·	·
O=C(COC(=O)CCCN=C1NS(=O)(=O)c2ccccc21)NC(=O)NC1CCCC1	2.3	1846	1.5	1.8	1724	1537	·	·	·
CCCCNC(=S)Nc1ccc(-c2nc3ccc(C)cc3s2)cc1	14.7	1999	2.1	3.0	1744	1753	·	·	·
CN1c2ccsc2/C(=N/NC(=O)c2c(F)cccc2F)CS1(=O)=O	12.8	·	0.4	7.1	1571	·	·	·	·
Cc1cc(-c2ccc(Br)s2)nc(-n2cccc2)n1	24.8*	2540*	23.7*	25.8*	2162*	2617*	42.1*	28.5*	25.7*
CCC(OC(=O)c1cc2sccc2n1C)C(=O)NCc1ccco1 (stereo not given)	9.9	·	14.2	31.4*	1504	·	16.1	24.9*	26.4*
CCCCCCN1C=CC(=C/C=C(\C#N)C(=O)OCC)C=C1	20.0	·	14.6	20.7*	1710	·	6.7	4.0	3.8
Cc1ccc(C)n1-c1ccc(-c2nnc3n2CCCCC3)s1	11.1	·	12.3	27.0*	1802	·	23.3*	22.4*	14.4
Cc1ccc(CN2C(=O)C3CCCN3c3ccc(C#N)cc32)cc1 (stereo not given)	15.9	·	29.3*	6.8	1578	·	12.2	14.3	8.2
Cc1cc(SCC(=O)c2ccc3c(c2)OCO3)nc2ccccc12	37.1*	·	43.5*	20.0*	3038*	·	70.0*	57.5*	47.1*
CC(C)(C)c1ccc(C(=O)NC(=S)NNC(=O)c2cccs2)cc1	14.7	2055	26.0*	8.8	1584	1675	6.8	6.4	8.5
COc1ccc(Nc2ccc3c(c2)=NC2(CCCCC2)[N+]=3[O-])cc1	19.1	·	28.3*	23.6*	2020*	·	15.4	15.3	9.8
CSc1ccccc1NC(=O)CN(C)CC(=O)Nc1ccccc1C(F)(F)F	7.6	1642	-1.7	-11.8	1485	1546	·	·	·
Cn1c(=O)cc(SCC(=O)NCc2cccnc2)c2ccccc21	22.4*	·	38.4*	28.1*	1858	·	23.9*	17.5	16.7
CCC(=O)NC(Nc1sc2c(c1C(=O)OC)CCCC2)(C(F)(F)F)C(F)(F)F	0.0	·	-1.8	-3.3	1419	·	·	·	·
O=C(c1cnn2c(C(F)F)cc(-c3ccccc3)nc12)N1CCCc2ccccc21	-1.2	·	-5.5	2.7	1429	·	·	·	·
SMILES	PPARg SRC2 recr	SRC1 TRFRET art	PPARg SRC-3 ag	PPARg SRC1 recr	SRC2 TRFRET art	SRC3 TRFRET art	PPARg SRC2 conf	PPARg SRC1 ag	PPARg SRC3 ag
Cc1nnc(SCC(=O)Nc2ccc(S(=O)(=O)N3CCCC3)cc2)n1N	5.3	·	0.2	6.0	1640	·	·	·	·
O=C(Nc1ccc(N2CCOCC2)cc1N1CCOCC1)c1ccc([N+](=O)[O-])cc1	13.9	·	26.8*	3.3	1418	·	2.5	-0.2	1.8
N#Cc1c(-c2cccs2)nc(SCc2ccc(Cl)cc2)[nH]c1=O	42.7*	3031*	24.2*	32.2*	2686*	2717*	36.4*	25.1*	24.2*
O=C(Cc1ccccc1)Nn1c(O)c(/C=C2\C=Nc3ccccc32)sc1=S	23.9*	2099	13.6	14.2	1652	1630	6.9	6.6	7.6
O=S(=O)(Nc1ccc(C(F)(F)F)cc1)c1cnc[nH]1	6.5	1541	-1.2	7.6	1467	1657	·	·	·
CCn1c(=S)[nH]c2scc(-c3cccs3)c2c1=O	49.4*	3314*	39.1*	52.1*	2915*	2804*	60.0*	44.4*	39.1*
CCOC(=O)C1CCN(C(=O)Cc2c(C(=O)O)n(C)c3ccccc23)CC1	-0.4	·	2.9	-2.9	1539	·	·	·	·
NC(=O)CSc1ncnc2c1oc1ccccc12	110.2*	·	153.4*	120.1*	4661*	·	76.4*	54.6*	53.0*
COc1ccc(C(CC(=O)Nc2cc([N+](=O)[O-])ccc2OC)c2ccccc2)cc1 (stereo not given)	0.4	1743	-0.1	13.8	1734	1637	·	·	·
COc1cc(CO)cc(Br)c1OCC(=O)Nc1cccc2ccccc12	10.3	1672	6.6	8.8	1699	1383	·	·	·
Cc1cc(=O)oc2cc(OC(=O)CCCCCN3C(=O)c4ccccc4C3=O)ccc12	5.2	1621	3.1	3.4	1504	1688	·	·	·
O=C(c1ccc(Nc2cccc(C(F)(F)F)c2)nc1)N1CCCC1	-4.8	·	7.5	0.0	1376	·	·	·	·
CCOc1cc(NC(=O)c2cccs2)c(OCC)cc1NC(=O)CCC(=O)NCC1CCCO1 (stereo not given)	-1.2	1891	2.2	-4.4	1382	1498	·	·	·
Cc1ccc(N=Cc2sc(O)c3ccccc23)cc1	28.8*	·	19.2	25.1*	1560	·	-3.8	-2.5	-0.5
COc1cccc2c1C(=O)c1c(O)c3c(c(O)c1C2=O)C[C@@](O)(C(=O)CO)C[C@@H]3O[C@H]1C[C@H](N)[C@H](O)[C@H](C)O1	20.5	2222	12.7	28.3*	1930	2006	6.2	-0.5	5.9
CCN1CCN(C(=O)CSc2cc(=O)n(CC)c3ccccc23)CC1	43.6*	·	41.3*	23.0*	2006*	·	26.0*	17.0	18.1
Cn1c(=O)cc(SCC(=O)Nc2ccc3c(c2)OCO3)c2ccccc21	59.6*	·	42.5*	31.9*	2627*	·	42.1*	27.6*	27.1*
CCc1cccc(NC(=O)C2CCCN(S(=O)(=O)c3c(C)[nH]c(=O)[nH]c3=O)C2)c1 (stereo not given)	7.7	·	9.5	10.2	1727	·	·	·	·
